From PubChem BioAssay
Activity calls are given as the source filed them.

Assays:
[1] = tested on: Human papillomavirus type 1a protein E7 (residues 44-93); assay: HPV1a E7 fragment binders on microarrays, primary screen, biochemical, small-molecule microarray, residues 44-93, 635 nm fluorescence (AID 1108); conditions: small-molecule microarray binding, fluorescence 635 nm; higher = more signal;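 also: E7 fragment applied at 1 µg/mL in TBST for 1 h at 4 C; score combines spot fluorescence with its signal to noise ratio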
[2] = modulators of HCV replicon luciferase signal, primary screen, HCV replication inhibitor project, Huh7 cells, luciferase reporter (AID 1109); conditions: 48 h, higher = more signal;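 also: huh7 hepatoma cells harbouring a luciferase neomycin HCV replicon reporter; luciferase luminescence as measure of HCV replicon replication; test concentration not given here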
[3] = target: Left-right determination factor 2 (Homo sapiens) (UniProt O00292); assay: LEFTY2 binders on small-molecule microarrays, primary screen, biochemical, small-molecule microarray, 635 nm fluorescence scan (AID 1110); conditions: LEFTY2 binding, higher = more signal
[4] = target: Calmodulin-1 (Homo sapiens) (UniProt P0DP23); assay: CALM1 binders on microarrays, EGTA buffer, profiling panel, biochemical, small-molecule microarray, Cy5-labelled CALM1 (AID 1111); conditions: Cy5-CALM1 binding fluorescence, higher = more signal;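 also: labelled calmodulin applied in Tris saline Tween buffer holding calcium plus EGTA and DTT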
[5] = target: Calmodulin-1 (Homo sapiens) (UniProt P0DP23); assay: calcium-bound CALM1 binders on microarrays, profiling panel, artefact control for SMM control-protein annotation, biochemical, small-molecule microarray, Cy5-labelled CALM1, plus calcium (AID 1112); conditions: Cy5-CALM1 binding fluorescence, higher = more signal;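 also: score merges spot fluorescence with signal to noise from triplicate slides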
[6] = small-molecule microarray binders of probe aWnt5a, primary screen, biochemical, biotinylated probe, 635/667 nm fluorescence (AID 1113); conditions: higher = more signal;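 also: score merges 667 nm fluorescence intensity with signal-to-noise per printed feature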
[7] = small-molecule microarray binders of probe aShh, primary screen, biochemical, biotinylated probe, 635/667 nm fluorescence (AID 1114); conditions: higher = more signal;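 also: probe is biotin-labelled aShh protein from a stem cell growth factor screen; measures binding of labelled protein to compounds printed on the slide; score merges feature fluorescence at 667 nm with signal-to-noise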
[8] = small-molecule microarray binders of probe aNog, primary screen, biochemical, biotinylated probe, 635/667 nm fluorescence (AID 1115); conditions: higher = more signal;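 also: probe is biotinylated aNog protein used at 0.15 µg/mL for 1 h at 4 C; z-score combines 667 nm fluorescence of each spot with its signal to noise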
[9] = target: Torsin-1A-interacting protein 1 (Homo sapiens) (UniProt Q5JTV8); assay: LAP1 binders from COS7 cell lysate, primary screen, small-molecule microarray, 635/667 nm fluorescence (AID 1116); conditions: COS7-hLAP1 lysate binding, 635 nm fluorescence, higher = more signal
[10] = target: Alpha-bungarotoxin (Bungarus multicinctus) (UniProt P60615); assay: alpha-bungarotoxin binders on microarray, profiling panel, artefact control for SMM control protein annotation, biochemical, small-molecule microarray, Alexa647 label, 635/667 nm fluorescence (AID 1117); conditions: alpha-BTX-A647 binding fluorescence, higher = more signal
Albumin (Bos taurus) = Albumin (Bos taurus) (UniProt P02769); assay: bovine serum albumin binders on microarray, profiling panel, artefact control for SMM control protein annotation, biochemical, small-molecule microarray, Alexa647 label, 635/667 nm fluorescence (AID 1118); conditions: BSA-A647 binding, fluorescence 635 nm, higher = more signal;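 also: score merges 667 nm emission intensity and signal-to-noise per printed compound spot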
[11] = small-molecule microarray binders of probe aXIP, primary screen, biochemical, NeuroSMM set, 635/667 nm fluorescence (AID 1119); conditions: higher = more signal, called active from +8 up or from −8 down;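 also: probe is the protein aXip251-270 applied at 1 µg/mL to compound-printed slides; binding of probe to printed compounds measured as 667 nm fluorescence plus signal to noise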
[12] = small-molecule binders of probe aNOTCH3, primary screen, biochemical, small-molecule microarray, 635/667 nm fluorescence (AID 1120); conditions: higher = more signal;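 also: probe is a biotin-tagged antibody raised against NOTCH3 rather than NOTCH3 protein; score merges spot fluorescence near 667 nm with spot signal to noise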
[13] = small-molecule binders of probe aNOTCH2, primary screen, biochemical, small-molecule microarray, 635/667 nm fluorescence (AID 1121); conditions: higher = more signal;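 also: score merges feature fluorescence read at 667 nm with its signal to noise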
[14] = target: Carbonic anhydrase 2 (Homo sapiens) (UniProt P00918); assay: CAII small-molecule binders, profiling panel, biochemical, small-molecule microarray, Alexa647-labelled CAII (AID 1122); conditions: CAII-A647 binding fluorescence, higher = more signal
[15] = COS7 lysate on small-molecule microarray, probe aHis, 635 nm (AID 1123); conditions: COS7 cell lysate, fluorescence, higher = more signal;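 also: z-score combines 667nm fluorescence intensity with signal-to-noise per printed compound spot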
[16] = compound binding in COS7 lysate, probe aLAP1, primary screen, cell lysate, small-molecule microarray (AID 1124); conditions: probe aLAP1, fluorescence, higher = more signal;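 also: lysate comes from COS7 cells expressing LAP1 and is applied at 0.3 µg/mL; score merges spot fluorescence near 667 nm with signal-to-noise over triplicate slides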
Sam68 (KHDRBS1) = assay: Sam68 small-molecule binders, primary screen, biochemical, small-molecule microarray, 635 nm fluorescence (AID 1125); conditions: small-molecule microarray binding, higher = more signal;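 also: score merges 667 nm channel intensity with signal to noise over triplicate slides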
[17] = tested on: Chordin-like protein 2 (CHRDL2); assay: CHRDL2 small-molecule binders, primary screen, biochemical, small-molecule microarray, 635 nm fluorescence (AID 1126); conditions: small-molecule microarray binding, fluorescence 635 nm; higher = more signal;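 also: printed compound slides probed with Chrdl2 protein at 4 µg/mL for 1 h at 4 C; score merges 667 nm emission intensity with signal to noise over three replicate slides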
[18] = target: Concanavalin-A (Canavalia ensiformis) (UniProt P02866); assay: ConA small-molecule binders, primary screen, artefact control for SMM control protein annotation, biochemical, small-molecule microarray, Alexa647 label, 635 nm (AID 1127); conditions: ConA-A647 binding fluorescence, higher = more signal;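 also: z combines 667 nm emission intensity with signal-to-noise across three replicate slides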
Sequence of Concanavalin-A (Canavalia ensiformis) (P02866 whole entry, looked up): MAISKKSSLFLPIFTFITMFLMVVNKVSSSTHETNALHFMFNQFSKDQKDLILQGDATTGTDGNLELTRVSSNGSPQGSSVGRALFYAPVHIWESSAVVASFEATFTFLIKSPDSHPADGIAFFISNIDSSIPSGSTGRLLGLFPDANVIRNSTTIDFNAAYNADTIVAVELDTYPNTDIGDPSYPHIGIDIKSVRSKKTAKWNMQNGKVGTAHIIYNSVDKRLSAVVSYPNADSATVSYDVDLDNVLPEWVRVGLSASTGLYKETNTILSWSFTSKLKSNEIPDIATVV

Sequence of Alpha-bungarotoxin (Bungarus multicinctus) (P60615 whole entry, looked up): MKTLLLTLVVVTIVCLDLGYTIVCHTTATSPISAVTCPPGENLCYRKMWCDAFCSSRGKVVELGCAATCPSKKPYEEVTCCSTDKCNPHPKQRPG
Sequence of Albumin (Bos taurus) (P02769 whole entry, looked up): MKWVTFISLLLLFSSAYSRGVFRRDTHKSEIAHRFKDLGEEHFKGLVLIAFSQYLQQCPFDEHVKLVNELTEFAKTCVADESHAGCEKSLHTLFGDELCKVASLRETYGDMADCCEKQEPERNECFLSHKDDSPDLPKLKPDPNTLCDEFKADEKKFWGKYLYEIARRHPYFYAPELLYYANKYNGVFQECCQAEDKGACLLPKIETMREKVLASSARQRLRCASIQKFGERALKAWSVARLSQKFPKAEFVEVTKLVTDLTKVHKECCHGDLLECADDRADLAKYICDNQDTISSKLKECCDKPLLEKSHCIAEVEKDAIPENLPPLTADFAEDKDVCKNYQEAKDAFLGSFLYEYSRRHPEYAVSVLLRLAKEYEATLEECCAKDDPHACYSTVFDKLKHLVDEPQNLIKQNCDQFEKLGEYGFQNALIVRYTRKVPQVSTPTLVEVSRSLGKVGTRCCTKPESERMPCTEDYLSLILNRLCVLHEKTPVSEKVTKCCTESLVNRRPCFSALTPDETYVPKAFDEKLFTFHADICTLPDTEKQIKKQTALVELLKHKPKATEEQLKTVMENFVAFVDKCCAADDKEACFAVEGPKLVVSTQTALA
Sequence of Left-right determination factor 2 (Homo sapiens) (O00292 whole entry, looked up): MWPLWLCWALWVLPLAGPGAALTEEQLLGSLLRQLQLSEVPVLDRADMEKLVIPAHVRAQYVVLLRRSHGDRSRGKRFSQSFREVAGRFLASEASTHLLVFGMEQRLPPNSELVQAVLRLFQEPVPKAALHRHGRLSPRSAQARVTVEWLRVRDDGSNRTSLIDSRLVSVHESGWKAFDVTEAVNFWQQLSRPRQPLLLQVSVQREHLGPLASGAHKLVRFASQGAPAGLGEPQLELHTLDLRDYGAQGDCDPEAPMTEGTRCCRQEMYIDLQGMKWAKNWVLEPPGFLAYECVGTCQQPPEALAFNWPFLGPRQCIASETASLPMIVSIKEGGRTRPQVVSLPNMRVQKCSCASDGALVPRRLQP
Sequence of Torsin-1A-interacting protein 1 (Homo sapiens) (Q5JTV8 whole entry, looked up): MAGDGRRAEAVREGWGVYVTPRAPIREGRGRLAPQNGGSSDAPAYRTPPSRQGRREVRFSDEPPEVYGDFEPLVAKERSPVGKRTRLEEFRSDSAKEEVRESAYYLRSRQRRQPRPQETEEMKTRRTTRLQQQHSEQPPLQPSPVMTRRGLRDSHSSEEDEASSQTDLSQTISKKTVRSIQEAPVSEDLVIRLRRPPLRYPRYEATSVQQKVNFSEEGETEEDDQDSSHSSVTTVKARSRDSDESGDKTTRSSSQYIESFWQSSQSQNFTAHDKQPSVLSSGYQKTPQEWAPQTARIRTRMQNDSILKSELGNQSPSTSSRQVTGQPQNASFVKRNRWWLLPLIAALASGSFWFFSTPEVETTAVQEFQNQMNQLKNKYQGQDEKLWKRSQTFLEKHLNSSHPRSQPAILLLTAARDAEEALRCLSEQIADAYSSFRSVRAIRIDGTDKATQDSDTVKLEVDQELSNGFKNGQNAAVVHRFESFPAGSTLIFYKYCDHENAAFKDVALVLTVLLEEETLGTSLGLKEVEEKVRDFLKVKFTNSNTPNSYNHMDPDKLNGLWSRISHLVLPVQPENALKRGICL

SMILES | composite z-score [1] | z-score [2] | composite z-score [3] | composite z-score [4] | composite z-score [5] | composite z-score [6] | composite z-score [7] | composite z-score [8] | composite z-score [9] | composite z-score [10] | composite z-score (Albumin (Bos taurus)) | composite Z-score [11] | composite z-score [12] | composite z-score [13] | composite z-score [14] | composite z-score [15] | composite z-score [16] | composite z-score (Sam68 (KHDRBS1)) | composite z-score [17] | composite z-score [18]
CCOC(=O)C[C@H]1[C@H](OC(=O)c2ccc(C(=O)c3ccccc3)cc2)[C@@H](NC(=O)c2ccc3ccccc3n2)c2cc(OCCCO)ccc2N1C(=O)c1ccc2ccccc2n1 | 1.03 | -0.931 | 0.691 | 0.338 | -0.59 | 0.0761 | -0.0904 | -0.158 | 1.92 | 0.583 | 0.802 | 0.525 (inactive) | 0.16 | -0.101 | 0.245 | 0.847 | 0.808 | 0.616 | -0.0787 | 0.564
C[C@]1(C(=O)NCC(F)(F)F)c2ccccc2C(=O)N(Cc2cc(F)cc(C(F)(F)F)c2)[C@H]1c1ccc(CO)cc1 | 1.05 | -0.906 | -0.977 | 1.6 | 0.302 | -0.224 | 0.0024 | 0.452 | 0.729 | 0.0035 | -0.385 | -0.191 (inactive) | -0.198 | -0.135 | 0.694 | 2.18 | 0.87 | 1.11 | -0.115 | 0.247
C[n+]1ccc2ccc(O)cc2c1 | 0.642 | -0.337 | 0.92 | -0.825 | -1.61 | -0.124 | -0.0804 | -0.323 | 1.62 | 0.273 | -0.567 | -0.269 (inactive) | -0.0044 | -0.102 | 0.596 | 0.403 | 0.854 | 0.14 | 1.27 | 0.369
C=C[C@H](OC)[C@@H](OC(=O)Nc1ccc(SC)cc1)c1ccc(OCCO)cc1 | 1.03 | 2.8 | 0.105 | 0.0629 | 0.362 | 0.0433 | -0.0035 | 0.375 | 1.35 | 1.62 | 0.383 | 0.651 (inactive) | -0.15 | -0.0956 | 0.503 | 1.45 | 0.503 | 0.904 | 0.0669 | 0.713
CC1CC/C=C\[C@H]2OC34C=CCN(CCN5CCOCC5)C(=O)[C@H]3N(CCCCCO)C(=O)[C@@H]4C2C(=O)O1 (stereo not given in full) | -1.78 | 0.824 | 0.0111 | -1.87 | -1.59 | -0.224 | -0.0769 | -0.321 | -0.595 | -1.06 | -1.19 | 0.905 (inactive) | -0.178 | -0.175 | 0.899 | -0.471 | -0.653 | -1.25 | -0.191 | -0.233
CCCCN1CC=CC23O[C@@H]4/C=C\CCCOC(=O)C4[C@H]2C(=O)N(C(C)CO)[C@@H]3C1=O (stereo not given in full) | -0.779 | -0.112 | -0.697 | -0.573 | -0.101 | -0.172 | -0.17 | -0.186 | -0.585 | -0.0491 | 0.962 | 0.727 (inactive) | -0.222 | -0.151 | 0.839 | 0.296 | 0.203 | -0.296 | 0.112 | -1.23
CC(C)(C)OC(=O)CC[C@@]1(C(=O)NCC(O)CO)N=C(c2ccc(OCCCO)cc2)O[C@@H]1c1ccccc1 (stereo not given in full) | 1.36 | 0.821 | -0.452 | -0.0155 | 0.924 | -0.0685 | 0.223 | 0.487 | 3.12 | 1.04 | 1.01 | 0.595 (inactive) | 0.178 | -0.0896 | 0.892 | 3.67 | 1.34 | 0.965 | -1.65 | 0.537
COC(=O)c1nc2oc1CC[C@@H](CO)NC(=O)N(C)Cc1cn(nn1)C[C@H](Cc1ccccc1)NC2=O | -0.205 | 1.34 | -1.11 | -0.423 | 0.376 | -0.129 | 0.0639 | 0.582 | 0.481 | 0.981 | 0.775 | -0.275 (inactive) | -0.256 | -0.152 | 0.942 | 1.02 | 0.483 | 0.178 | 0.376 | 0.667
Cc1ccc(N2C(=O)c3ccccc3[C@](C)(C(=O)NCCN3CCOCC3)[C@@H]2c2ccc(CO)cc2)nc1 | -0.742 | 0.548 | -1.28 | -0.597 | -0.583 | -0.228 | 0.0442 | -0.244 | -0.869 | -1.44 | -0.657 | -0.559 (inactive) | -0.279 | -0.14 | 0.494 | -0.0207 | 0.0322 | -1.39 | -0.494 | -0.828
C=CCC(OC(C)=O)[C@@H]1[C@@H](N(Cc2cc3ccccc3o2)C(=O)c2cccc3ccccc23)c2cc(OCCCO)ccc2N1C(=O)Cc1ccc(OC)cc1 (stereo not given in full) | -0.0348 | -0.431 | 0.443 | -0.158 | 0.344 | -0.0816 | -0.0146 | 0.328 | 0.153 | 0.608 | -0.131 | 0.495 (inactive) | 0.0602 | -0.0937 | 0.327 | 0.497 | -0.0685 | -0.0427 | 0.364 | -0.162
[N-]=[N+]=NCc1ccccc1[C@H]1OC(c2ccc(OCCCO)cc2)=N[C@@]1(Cc1ccccc1)C(=O)NCC(O)CO (stereo not given in full) | 1.13 | -1.38 | -0.524 | 1.52 | 0.564 | 0.507 | 0.128 | 1.9 | 1.51 | 0.131 | 0.691 | 0.0638 (inactive) | 0.506 | -0.0013 | 0.76 | 3.42 | 0.941 | 0.966 | -0.609 | -0.0213
